Several values for one entry are separate records, joined by “and”; a condition that tells them apart may be missing. Equal values may be shown once. Screen size: about 300,000 compounds; about 5,400 (1.8%) were called active. About 28% were inconclusive and are not listed. The call rests on the fitted dose curve; tested in HEK293 cells. The full list was thinned out, with actives kept by preference. More than one record can exist for a structure, and the calls need not agree.
On the % scale 0 is the no-effect control and ±100 the full control effect; potency means the concentration at half of the fitted maximal effect.

This assay is described as follows: qHTS for inhibitors of binding or entry into cells for Marburg Virus. The conditions noted are these: Marburg virus pseudotyped entry inhibition, cell reporter; series mostly up to 37.8 µM; activity change, negative = inhibition: at the top concentration. For orientation: qHTS replaces the single test concentration by a dilution series.
On to `COc1cc2[nH]c(O)c(C=O)c2cc1OC`, for which the “activity change, negative = inhibition” value was 0.231% [at 46.1 µM] (inactive).

For the compound `CCOc1ccc(NC(=O)CN(C)C(=O)COc2cccc(CC)c2)cc1OCC`, the “activity change, negative = inhibition” value is 15% (inactive).

As to `O=C1NC(=O)C(CCc2ccccc2)(c2ccccc2)N1` (configuration not stated), the “activity change, negative = inhibition” value is -23.1% (inactive).

With `CC(C)Cn1cnc2c1c(=O)n(CC(=O)NN)c(=O)n2Cc1ccccc1`, the “activity change, negative = inhibition” value is -7.84% [at 46.1 µM] (inactive).

`Cc1ccc(S(=O)(=O)c2cc3c(=O)n4cccc(C)c4nc3n(CCc3ccccc3)c2=N)cc1C`: the Potency result is “inactive”.

Turning to `CCOC(=O)C1CCN(S(=O)(=O)c2ccc3c(c2)N(C(C)=O)CCO3)CC1`, the “activity change, negative = inhibition” value was -20.1% [at 46.1 µM] (inactive).

Consider `Cc1nn(-c2ccccc2)c(C)c1NC(=O)COC(=O)Cc1ccccc1`, for which the “activity change, negative = inhibition” value was -0.499% (inactive).

`CCCN(C(=O)CSc1nnc(N)s1)c1c(N)n(Cc2ccccc2)c(=O)[nH]c1=O`: the “activity change, negative = inhibition” value is -6.1% (inactive).

With `O=C(COc1ccccc1F)NNC(=O)c1ccc(N2CCCCC2)c([N+](=O)[O-])c1`, the “activity change, negative = inhibition” value is 4.78% (inactive).

Consider `COc1ccc(OCC(O)CNCCNc2nccc(C(F)(F)F)n2)cc1` (configuration not stated), for which the “activity change, negative = inhibition” value was -10.5% (inactive).

With `O=C(Nc1c2c(nc3ccccc13)CCCC2)c1ccccc1Br`, the “activity change, negative = inhibition” value was -4.15% [at 46.1 µM] (inactive).

For the compound `COc1cccc(/C=N/Nc2ccc(S(=O)(=O)Nc3ccccc3C(=O)O)cc2[N+](=O)[O-])c1O`, the “activity change, negative = inhibition” value was 28.6% (inactive).

On to `O=C1C(=O)N(CCN2CCOCC2)[C@@H](c2ccccn2)/C1=C(/O)c1ccc(F)cc1`, for which the “activity change, negative = inhibition” value is 1.86% (inactive).

Take `COc1ccccc1NC(=O)N(O)C1(C#N)CCCCC1`: the “activity change, negative = inhibition” value was -15.2% (inactive).

`CCNC(=O)CCc1nc(-c2ccc(C(C)(C)C)cc2)no1`: the Potency is 8.91 µM (active).

As to `COc1ccc(/C=C/C(=O)Nc2ccc(C34CC5CC(CC(O)(C5)C3)C4)cc2)cc1OC`, the Potency is 6.51 µM (active).

Regarding `CC(=NNC(=O)c1ccc2nc[nH]c2c1)c1ccc(Br)cc1`, the “activity change, negative = inhibition” value was -4.25% [at 46.1 µM] (inactive).

In the case of `Fc1ccc2[nH]c3c(N4CCSCC4)ncnc3c2c1`, the Potency is 10 µM (active).

Take `C#CCOCCOCCOCCNc1nc(N2CCN(C(=O)Cn3cc(CCO)nn3)CC2)nc(N2CCN(C(=O)Cn3cc(CCCN=C(N)N)nn3)CC2)n1`: the “activity change, negative = inhibition” value was -4.16% (inactive).

Regarding `Cc1ccc(S(=O)(=O)NCC(=O)NNC(=O)c2ccc(Br)cc2)cc1C`, the “activity change, negative = inhibition” value is -1.37% [at 46.1 µM] (inactive).

As to `O=C(CSc1nc2[nH]ncc2c(=O)n1-c1ccccc1)N1CCCc2ccccc21`, the “activity change, negative = inhibition” value is 4.12% (inactive).

Turning to `CC(=O)Nc1ccc(S(=O)(=O)NCC(=O)OCC(=O)c2ccc[nH]2)cc1`, the “activity change, negative = inhibition” value was -2.18% (inactive).

With `COc1ccc(OC)c(C(c2nnnn2C(C)(C)C)N2CCc3ccccc3C2)c1` (configuration not stated), the Potency was 12.6 µM (active).

As to `Cc1ccc(-c2csc(NC(=O)Cc3cccs3)n2)cc1C`, the “activity change, negative = inhibition” value is -8.89% (inactive).

For the compound `N=c1oc2ccccc2cc1C(=O)NCc1ccccc1`, the “activity change, negative = inhibition” value was 6.37% (inactive).

Regarding `CCOc1cc(N2CCOCC2)c(OCC)cc1NC(=O)COC(=O)[C@H](Cc1c[nH]c2ccccc12)NC(C)=O`, the “activity change, negative = inhibition” value is 9.35% (inactive).

On to `O=[N+]([O-])c1ccccc1OCCCCN1CCCCC1`, for which the “activity change, negative = inhibition” value was 9.45% (inactive).

`Cc1c(CCO)c(=O)[nH]n1C(=O)c1c(F)cccc1F`: the Potency was 2.06 µM (active).

As for `CC1CCN(C(=O)COC(=O)CCC(=O)c2cccs2)CC1`, the “activity change, negative = inhibition” value was 22% (inactive).

Turning to `Cc1ccc(OCC(=O)N/N=C/c2ccncc2)cc1`, the “activity change, negative = inhibition” value is 13.4% (inactive).

With `COC(=O)CC=C[C@@H](C)[C@@H](C=NOC[C@H]1O[C@H](c2ccccc2)C=C[C@H]1Oc1ccc(OC)cc1)N[S+](=O)([O-])c1ccc(C)cc1`, the “activity change, negative = inhibition” value is 1.02% [at 14.2 µM] (inactive).

In the case of `Cc1nc2ccc(C(=O)N/N=C/c3ccc(O)cc3)cc2[nH]1`, the “activity change, negative = inhibition” value is 6.82% [at 46.1 µM] (inactive).

Turning to `O=C(Nc1ccc(S(=O)(=O)Nc2ccccn2)cc1)c1ccccc1`, the “activity change, negative = inhibition” value is 1.38% (inactive).

As for `COc1cccc([C@@H]2Oc3ccc(OC)cc3C(=O)[C@@H]2OC(=O)Nc2cc(OC)c(OC)c(OC)c2)c1`, the “activity change, negative = inhibition” value was 12.9% [at 14.2 µM] (inactive).

`Cc1ccc2[nH]cc(CCCN3C(=O)c4ccccc4C3=O)c2c1`: the Potency was 16.4 µM (active).

With `Cc1c(NC(=O)CN(C)CC(=O)Nc2ccc(F)c(F)c2F)c(=O)n(-c2ccccc2)n1C`, the “activity change, negative = inhibition” value was -3.68% (inactive).

In the case of `O=C(Nc1ccccc1)C1CCN(C(=O)c2ccc(Br)cc2)CC1`, the “activity change, negative = inhibition” value is -6.33% (inactive).

Consider `CC(Nc1ccc([N+](=O)[O-])cc1[N+](=O)[O-])c1ccccc1` (configuration not stated), for which the “activity change, negative = inhibition” value was -12.3% (inactive).

In the case of `CCOc1cccc(-c2nnc(SCC(=O)NC3CC3)n2C)c1`, the “activity change, negative = inhibition” value is 4.57% [at 46.1 µM] (inactive).

As for `O=c1oc2ccccc2c(=O)c2ccccc12`, the “activity change, negative = inhibition” value was -5% [at 46.1 µM] (inactive).

Regarding `Cn1ncc2c(Nc3cccc4ccccc34)ncnc21`, the “activity change, negative = inhibition” value is 5.72% [at 46.1 µM] (inactive).

On to `COc1ccccc1NC(=O)N1CCCC1C(=O)NCc1cccs1` (configuration not stated), for which the “activity change, negative = inhibition” value is 2.43% [at 46.1 µM] (inactive).

With `CS(=O)(=O)Nc1ccc(C2=NN(S(C)(=O)=O)C(c3cccs3)C2)cc1` (configuration not stated), the “activity change, negative = inhibition” value is 15.1% (inactive).

`Cn1c2ccccc2c2c(C(=O)N3CCN(c4ccc(F)cc4)CC3)cn(C3CCCC3)c(=O)c21`: the Potency entry is “inactive and 17.8 µM (active)”.

With `OC(COCCC12CC3CC(CC(C3)C1)C2)CN1CCCCC1` (configuration not stated), the Potency was 2.91 µM (active).

As for `CCOC(=O)N/N=C1\C[C@@H](O)[C@@H](O)[C@@H]2[C@@H]3C(=O)N(C4CCCCC4)C(=O)[C@@H]3CC[C@@H]12`, the “activity change, negative = inhibition” value was 19.7% [at 14.2 µM] (inactive).

On to `Cc1ccc(CNC(=O)C(=O)c2cn(CC(=O)N3CCCC3)c3ccccc23)cc1`, for which the “activity change, negative = inhibition” value was -19.2% (inactive).

As for `COc1cc(C)ccc1OCC(=O)OCC(=O)c1ccc[nH]1`, the “activity change, negative = inhibition” value is -7.97% (inactive).

For `CCn1c(SCC(=O)Nc2ccc(Br)cc2)nc2sc3c(c2c1=O)CCN(C)C3`, the “activity change, negative = inhibition” value is -2.58% [at 46.1 µM] (inactive).

Consider `CC(=O)c1c(O)c(C)c(O)c(Cc2c(O)c3c(c(C(=O)/C=C/c4ccccc4)c2O)OC(C)(C)C=C3)c1O`, for which the Potency result is “inactive and 3.16 µM (active)”.

For `CCOc1ccc(CCNC(=O)COC(=O)c2ccc(F)c(S(=O)(=O)N3CCOCC3)c2)cc1OCC`, the “activity change, negative = inhibition” value was 0.565% (inactive).

Regarding `CN(Cc1ccccc1)C(=O)COC(=O)/C=C/c1ccc2c(c1)OCO2`, the “activity change, negative = inhibition” value is 25.9% (inactive).

Values taken from PubChem BioAssay AID540276 (National Center for Advancing Translational Sciences (NCATS), 2011).
